697 NFkB inh – inhibitors of PMA/ionomycin-induced NF-kB reporter, 697 cells, primary screen, B-cell NF-kB inhibitor project, cell-based, luminescence, uHTS. inhibition, % at 4 µM. hit rate 0.33% among 330,000. 697 B-cell NF-kB luciferase reporter, 16 h. AID 435022, 2010; in the data active means inhibition above about 35%
Jurkat NFkB inh – inhibitors of induced NF-kB luciferase reporter, primary screen, TCR NF-kB activation inhibitor project, cell-based, luminescence, uHTS; hit rate 0.53% among 330,000; Jurkat, PMA/ionomycin-induced NF-kB luciferase reporter; AID 435003, 2010; inhibition, % at 4 µM; in the data active means inhibition above about 50%
KLF5 inh – KLF5 expression inhibitors, primary screen, DLD-1 cells, luminescence; hit rate 0.23% among 290,000; DLD-1 KLF5 promoter-luciferase reporter; inhibition, % at 5 µM;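 active means inhibition above a per-plate limit of that plate's mean compound inhibition plus 3 SD, cut at about 60% in these data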;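 further: higher means less KLF5 promoter-driven luciferase light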
TMEM16A inh – TMEM16A chloride channel inhibitors, primary screen, cell-based, HTS; HEK293 TMEM16A/YFP iodide influx fluorescence, ionomycin; Anoctamin-1 (Mus musculus), Q8BHY3; hit rate 1.2% among 310,000; AID 588511, 2011; normalized B-score (activity score, 25-100; higher = stronger inhibition) at 10 µM;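 active means ratio plate-corrected score three or more library SD toward inhibition, starting fluorescence score within five deviations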;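 further: score derived from kinetic fluorescence span divided by baseline fluorescence per well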
Target sequence (Q8BHY3 whole entry, looked up): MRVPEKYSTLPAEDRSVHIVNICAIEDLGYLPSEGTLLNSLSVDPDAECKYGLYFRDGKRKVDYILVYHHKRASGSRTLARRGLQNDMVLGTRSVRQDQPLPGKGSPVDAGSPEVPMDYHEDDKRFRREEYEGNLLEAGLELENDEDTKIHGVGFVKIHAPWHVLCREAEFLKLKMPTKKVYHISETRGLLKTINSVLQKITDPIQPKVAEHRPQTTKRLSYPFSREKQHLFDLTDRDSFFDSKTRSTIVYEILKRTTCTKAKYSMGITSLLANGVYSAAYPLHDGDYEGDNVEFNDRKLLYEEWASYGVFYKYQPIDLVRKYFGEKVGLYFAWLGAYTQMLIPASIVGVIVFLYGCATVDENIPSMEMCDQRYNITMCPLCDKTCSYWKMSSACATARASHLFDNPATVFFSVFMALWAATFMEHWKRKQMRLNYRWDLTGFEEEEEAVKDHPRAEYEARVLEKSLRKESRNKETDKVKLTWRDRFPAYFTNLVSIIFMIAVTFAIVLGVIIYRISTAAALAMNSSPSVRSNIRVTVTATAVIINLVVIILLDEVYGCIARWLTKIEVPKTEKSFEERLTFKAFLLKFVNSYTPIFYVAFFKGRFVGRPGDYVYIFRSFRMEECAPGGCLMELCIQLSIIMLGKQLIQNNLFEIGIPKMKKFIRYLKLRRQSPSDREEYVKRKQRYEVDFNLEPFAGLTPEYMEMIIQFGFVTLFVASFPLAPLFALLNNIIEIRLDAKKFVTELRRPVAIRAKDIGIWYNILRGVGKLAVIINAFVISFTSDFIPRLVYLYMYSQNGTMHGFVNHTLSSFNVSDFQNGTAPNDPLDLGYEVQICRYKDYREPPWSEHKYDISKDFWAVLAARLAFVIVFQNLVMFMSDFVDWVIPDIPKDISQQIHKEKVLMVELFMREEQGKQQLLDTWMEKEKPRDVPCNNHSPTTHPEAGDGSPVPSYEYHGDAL
aSyn UTR inh – MLPCN primary screen, SNCA 5' untranslated region | alpha-synuclein 5'UTR reporter, inhibitor activity | inhibition, % (tested at 7.5 µM) | hit rate 0.82% among 300,000 | AID 1813, 2009; in the data active means inhibition above about 60%; inconclusive means no clear call, values can overlap the other calls;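 further: H4 neuroglioblastoma cells stably carrying SNCA 5'UTR luciferase fusion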
TMEM16A act – TMEM16A chloride channel activators or potentiators, primary screen, cell-based, HTS | HEK293 TMEM16A/YFP-H148Q/I152L, iodide quench fluorescence; hits give low values | AID 623877, 2012 | Anoctamin-1 (Mus musculus), Q8BHY3 | B-score at 10 µM | hit rate 0.3% among 340,000;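 active means fluorescence-ratio B-score plate-corrected deviation score at least 3 library SD below zero, with starting fluorescence score within 5 deviations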;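 further: channel opened by trigger with iodide after compound preincubation; score built on the fluorescence ratio of max minus min over baseline; more negative score means more quench and so TMEM16A activation or potentiation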
Jurkat NFkB conf – PMA/ionomycin-induced NF-kB reporter inhibitors, Jurkat retest, confirmation, T-cell NF-kB inhibitor project, cell-based, luminescence, single concentration. inhibition, % at 4 µM. AID 435020, 2010. Jurkat NF-kB luciferase, 16 h. shares compounds with Jurkat NFkB inh. hit rate 27% among 2,700;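 active means inhibition reaching about 45% at 4 µM in either replicate, limit read from the data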
Each line names hits and unclear results; the compound was inactive in the other large screens (follow-up assays come after a bar, where shown). Most compounds without a hit are left out; they make up all but 2.5% or so of the library.

COC(=O)c1ccccc1NC1=C/C(=N\S(=O)(=O)c2cccs2)c2ccccc2C1=O	Jurkat NFkB inh 52 | Jurkat NFkB conf 66
CC(NCc1ccccc1)c1ccccc1O (stereo unspecified)	none
O=C(c1ccncc1)N1CCN(S(=O)(=O)c2ccccc2Br)CC1	none (no result: KLF5 inh, TMEM16A inh, aSyn UTR inh)
CCCCOc1ccc(Br)cc1/C(C)=N/NC1=NCCN1	Jurkat NFkB inh 76, aSyn UTR inh 121 | Jurkat NFkB conf 53
O=C(Nc1ccc(Br)cc1)c1ccccc1Br	none
C1=CC2=NC34CCCCC3CC3=C(CCCC3)N4C2=CC1=NC1CCCCC1 (stereo unspecified)	none (no result: KLF5 inh)
CC1C/C(=C/c2ccccn2)C(=O)/C(=C/c2ccccn2)C1 (stereo unspecified)	Jurkat NFkB inh 91, aSyn UTR inh 89 | Jurkat NFkB conf inactive
CCOC(=O)c1[nH]c2c(c1C)C(=O)CC(c1ccc(F)cc1)C2 (stereo unspecified)	Jurkat NFkB inh 64, aSyn UTR inh inconclusive | Jurkat NFkB conf 58
N#C/C(=C(/O)CSc1ccccc1C(=O)O)c1nc2ccccc2s1	none
CC(C)(C)c1ccc(OCCC(=O)NNC(=O)c2ccncc2)cc1	none (no result: KLF5 inh)
Cc1ccc(NS(=O)(=O)c2ccc(-c3cnc(C4CC4)o3)cc2)c(C)c1	Jurkat NFkB inh 54, aSyn UTR inh 77 | Jurkat NFkB conf 61
CCNC(=S)NNC(=O)c1cc(-c2cccc(C)c2)nc2ccccc12	none
NC(N)=NN=C(c1ccc(F)cc1)c1ccc(C(F)(F)F)cc1	none (no result: 697 NFkB inh, Jurkat NFkB inh, KLF5 inh, TMEM16A inh, aSyn UTR inh)
Cc1c(C(=O)OCC(C)C)[nH]c2c1C(=O)CC(c1cccs1)C2 (stereo unspecified)	Jurkat NFkB inh 51 | Jurkat NFkB conf inactive
O=[N+]([O-])c1ccc(Sc2ccc(Cl)c(Cl)c2)nc1	Jurkat NFkB inh 79 | Jurkat NFkB conf inactive
O=C1/C(=C/c2ccccn2)COc2ccccc21	none
COc1ccccc1OCC(=O)N/N=C/c1cccc2cccnc12	none
Cc1ccc(O)c(NC(=O)C2CC(c3cccc(Br)c3)=NO2)c1 (stereo unspecified)	Jurkat NFkB inh 63 | Jurkat NFkB conf inactive
COc1ccc(C(=O)/C=C2/c3ccccc3CC(C)(C)N2C)cc1	Jurkat NFkB inh 61 | Jurkat NFkB conf inactive
CC(C)(C)n1nc2c(c1NC(=O)c1c(F)cccc1F)CS(=O)(=O)C2	none
CCOCCOC(=O)c1[nH]c2c(c1C)C(=O)CC(c1cccs1)C2 (stereo unspecified)	Jurkat NFkB inh 75, KLF5 inh 77, aSyn UTR inh 85 | Jurkat NFkB conf inactive
Cc1ccc2c(c1)COc1c3ccc(C(=O)NCC4CC4)cc3nn1-2	none (no result: KLF5 inh)
Cc1ccc(S(=O)(=O)N2CCCCC2)cc1C(=O)NCc1ccc(S(N)(=O)=O)cc1	none (no result: KLF5 inh, TMEM16A inh, aSyn UTR inh)
CCOC(=O)c1c(NC(=O)C(NCCN(C)C)c2ccccc2)sc2c1CCCC2 (stereo unspecified)	none
O=C(Cn1nc(-c2ccccc2)oc1=O)OCC(=O)c1ccccc1	none (no result: KLF5 inh, TMEM16A inh, aSyn UTR inh)
O=C(O)CCCC(=O)Nc1ccc(C(=O)NCc2cccnc2)cc1	none
Cc1cccc(N(C)S(=O)(=O)c2ccc(-c3cnc(C4CC4)o3)cc2)c1	Jurkat NFkB inh 62, aSyn UTR inh 97 | Jurkat NFkB conf 54
Cc1cccc(C)c1NC(=O)CSc1nnc(-c2cnccn2)n1C	none
CCOC(=O)N1CCN(Cc2nc(-c3ccccc3)no2)CC1	none
Cc1ccc(S(=O)(=O)NNC(=O)Cc2cccn2C)cc1	none
COc1ccccc1CNS(=O)(=O)c1ccc(-c2cnc(C3CC3)o2)cc1	Jurkat NFkB inh 51 | Jurkat NFkB conf 50
CCOC(=O)c1cc([N+](=O)[O-])sc1NC(=O)c1ccc(S(=O)(=O)N2CC3(C)CC2CC(C)(C)C3)cc1 (stereo unspecified)	Jurkat NFkB inh 57, aSyn UTR inh inconclusive, TMEM16A act -26 | Jurkat NFkB conf inactive
O=C1C=C(c2ccc3ncccc3c2)C[C@@H](c2ccc3c(c2)OCO3)C1	Jurkat NFkB inh 70 (no result: KLF5 inh, TMEM16A inh, aSyn UTR inh) | Jurkat NFkB conf 50
COc1ccc(-c2nc(-c3cccc(C)c3)nc(N3CCN(C)CC3)c2C#N)cc1	Jurkat NFkB inh 51, aSyn UTR inh inconclusive | Jurkat NFkB conf inactive
COc1cc(C(=O)NCC(=O)N/N=C(\C)Cc2ccccc2)cc(OC)c1OC	none
O=C(CN1CCSC1=O)N1CCN(S(=O)(=O)c2ccccc2)CC1	none (no result: KLF5 inh, TMEM16A inh, aSyn UTR inh)
CCN1CCN(S(=O)(=O)c2cc(OCC(=O)NC3CCCCC3)c(C)cc2Cl)CC1	none
C=CCn1c(C)cc(C(=O)CSc2nc3ccccc3c(=O)[nH]2)c1C	none (no result: aSyn UTR inh)
CCCSc1nnc(Sc2nnnn2-c2ccccc2)s1	Jurkat NFkB inh 87 | Jurkat NFkB conf 61
CCC(=N\NC(=O)COc1ccccc1OC)/C(CC)=N/NC(=O)COc1ccccc1OC	none (no result: KLF5 inh, TMEM16A inh, aSyn UTR inh)
CC(C)C(=O)Nc1ccc(N2CCN(c3ccc(F)cc3)CC2)cc1	none
CC[n+]1c(/C=C/N(C)c2ccccc2)oc2ccccc21	Jurkat NFkB inh 60 | Jurkat NFkB conf 54
COc1cccc(-c2noc(-c3ccc4c(c3)OCO4)n2)c1	none | Jurkat NFkB conf inactive
CCOc1ccc(S(=O)(=O)n2c(C)nc3ccccc32)cc1	none (no result: aSyn UTR inh)
CC(NC(=O)C(C)N1CCN(S(=O)(=O)c2ccccc2)CC1)c1ccccc1 (stereo unspecified)	none (no result: KLF5 inh, TMEM16A inh, aSyn UTR inh)
O=S(=O)(Nc1ccc(F)cc1Cl)c1ccc(-c2cnc(C3CC3)o2)cc1	Jurkat NFkB inh 52, aSyn UTR inh 68 | Jurkat NFkB conf 52
N#Cc1c(CSCC(=O)O)cc(=O)n2c1[nH]c1ccccc12	none
Nc1nc2ccc([N+](=O)[O-])cc2[nH]1	none
CCOc1ccc(S(=O)(=O)Nc2ccn(C)n2)cc1	none (no result: KLF5 inh, TMEM16A inh, aSyn UTR inh)
COc1ccccc1NS(=O)(=O)c1ccc(-c2cnc(C3CC3)o2)cc1	none
O=C(/C=C/c1ccc(Cl)cc1Cl)N1CCN(c2ccccc2[N+](=O)[O-])CC1	none
Cc1ccc(N2CCN(S(=O)(=O)N3CCCCC3)CC2)cc1Cl	none
Cc1ccc(Sc2ncccc2C(N)=O)cc1	none (no result: KLF5 inh)
N#C/C(=C(/O)CSc1ccccn1)c1nc2ccccc2s1	none
Cc1ccc(S(=O)(=O)NCc2ccc(C(=O)NCc3cccnc3)cc2)cc1	none (no result: TMEM16A act)
CN(Cc1nc2ccccc2c(=O)[nH]1)C(=O)c1cccc(S(=O)(=O)N2CCc3ccccc32)c1	Jurkat NFkB inh 59 (no result: KLF5 inh, TMEM16A inh, aSyn UTR inh) | Jurkat NFkB conf inactive
